Results from the supplement of paper PMC11732987, “Enantioselective OTUD7B fragment discovery through chemoproteomics screening and high-throughput optimisation” (Communications Chemistry, 2025).

Assays:
Assay in all cases: log2 ratio of Biotin-Ahx-Ub-VS probe labelling (fragment/DMSO); higher = less target engagement (more negative = stronger competition), active = hit call of the paper (q ≤ 0.05, log2 ratio ≤ -1)
Details in all cases: compound concentration: 200 uM; treatment time: 3 h
USP42 = target: T1, USP42 (UniProt Q9H9J4)
T1 sequence (whole entry): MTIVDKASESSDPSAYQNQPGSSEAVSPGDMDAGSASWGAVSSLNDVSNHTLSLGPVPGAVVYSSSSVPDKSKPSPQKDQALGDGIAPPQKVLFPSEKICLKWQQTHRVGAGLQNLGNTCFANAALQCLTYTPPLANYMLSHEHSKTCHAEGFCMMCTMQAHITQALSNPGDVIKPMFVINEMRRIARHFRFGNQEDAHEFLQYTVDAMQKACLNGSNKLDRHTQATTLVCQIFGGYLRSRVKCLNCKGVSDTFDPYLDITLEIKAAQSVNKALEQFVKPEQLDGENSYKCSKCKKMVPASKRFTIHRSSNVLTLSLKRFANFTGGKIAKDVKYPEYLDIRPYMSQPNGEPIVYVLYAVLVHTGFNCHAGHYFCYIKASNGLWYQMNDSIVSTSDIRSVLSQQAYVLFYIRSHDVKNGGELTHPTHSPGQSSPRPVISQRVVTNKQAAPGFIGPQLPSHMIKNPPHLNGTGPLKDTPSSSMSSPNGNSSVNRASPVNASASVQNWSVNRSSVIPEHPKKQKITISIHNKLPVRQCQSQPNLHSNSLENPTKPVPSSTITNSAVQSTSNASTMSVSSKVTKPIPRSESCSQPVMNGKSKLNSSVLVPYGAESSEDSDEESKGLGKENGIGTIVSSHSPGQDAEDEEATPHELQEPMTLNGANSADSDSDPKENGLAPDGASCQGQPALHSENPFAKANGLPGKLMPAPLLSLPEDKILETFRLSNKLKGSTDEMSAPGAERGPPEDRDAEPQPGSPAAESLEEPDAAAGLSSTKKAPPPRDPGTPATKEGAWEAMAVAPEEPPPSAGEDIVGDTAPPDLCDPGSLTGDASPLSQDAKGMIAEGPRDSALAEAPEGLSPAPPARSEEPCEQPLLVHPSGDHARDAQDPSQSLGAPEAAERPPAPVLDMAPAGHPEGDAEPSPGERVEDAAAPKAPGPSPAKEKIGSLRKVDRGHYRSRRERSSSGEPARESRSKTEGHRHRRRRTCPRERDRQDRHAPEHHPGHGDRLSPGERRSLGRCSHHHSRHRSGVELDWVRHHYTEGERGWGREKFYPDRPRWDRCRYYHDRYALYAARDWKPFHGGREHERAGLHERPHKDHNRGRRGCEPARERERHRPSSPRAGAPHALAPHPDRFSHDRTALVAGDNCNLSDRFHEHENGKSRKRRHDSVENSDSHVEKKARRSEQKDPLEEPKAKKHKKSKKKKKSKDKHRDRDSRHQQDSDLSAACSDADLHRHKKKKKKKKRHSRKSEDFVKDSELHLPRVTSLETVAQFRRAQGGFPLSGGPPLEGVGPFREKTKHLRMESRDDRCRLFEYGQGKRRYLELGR
Procedure, shortened: (§1)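 HEK293T lysate (495 µg per sample, in Tris/CHAPS/IGEPAL buffer with protease inhibitors) was exposed in triplicate for 3 h to fragment at 200 µM or to vehicle, then to Biotin-Ahx-Ub-VS at 0.5 µM final for 1 h. Labelled DUBs were enriched on NeutrAvidin, digested with LysC and trypsin, and analysed by diaPASEF LC-MS/MS. Spectronaut label-free quantities were normalised to the global median, and values are average log2 ratios of fragment over vehicle from an unpaired t-test. Only proteins with ≥2 unique peptides were used.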

USP46 = USP46 (UniProt P62068)
Sequence of USP46 (P62068 whole entry): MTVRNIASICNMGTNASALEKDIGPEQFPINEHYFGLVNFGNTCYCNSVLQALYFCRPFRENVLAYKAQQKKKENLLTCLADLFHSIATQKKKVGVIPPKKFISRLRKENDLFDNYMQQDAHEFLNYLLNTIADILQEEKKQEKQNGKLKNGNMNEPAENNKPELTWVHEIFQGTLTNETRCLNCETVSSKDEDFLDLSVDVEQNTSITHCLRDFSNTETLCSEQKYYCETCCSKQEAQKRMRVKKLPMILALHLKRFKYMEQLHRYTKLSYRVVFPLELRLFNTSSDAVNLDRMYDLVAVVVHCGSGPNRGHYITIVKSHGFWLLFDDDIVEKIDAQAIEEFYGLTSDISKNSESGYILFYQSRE
Procedure, shortened: as §1

USP47 = target: T2, USP47 (UniProt Q96K76)
T2 sequence (whole entry): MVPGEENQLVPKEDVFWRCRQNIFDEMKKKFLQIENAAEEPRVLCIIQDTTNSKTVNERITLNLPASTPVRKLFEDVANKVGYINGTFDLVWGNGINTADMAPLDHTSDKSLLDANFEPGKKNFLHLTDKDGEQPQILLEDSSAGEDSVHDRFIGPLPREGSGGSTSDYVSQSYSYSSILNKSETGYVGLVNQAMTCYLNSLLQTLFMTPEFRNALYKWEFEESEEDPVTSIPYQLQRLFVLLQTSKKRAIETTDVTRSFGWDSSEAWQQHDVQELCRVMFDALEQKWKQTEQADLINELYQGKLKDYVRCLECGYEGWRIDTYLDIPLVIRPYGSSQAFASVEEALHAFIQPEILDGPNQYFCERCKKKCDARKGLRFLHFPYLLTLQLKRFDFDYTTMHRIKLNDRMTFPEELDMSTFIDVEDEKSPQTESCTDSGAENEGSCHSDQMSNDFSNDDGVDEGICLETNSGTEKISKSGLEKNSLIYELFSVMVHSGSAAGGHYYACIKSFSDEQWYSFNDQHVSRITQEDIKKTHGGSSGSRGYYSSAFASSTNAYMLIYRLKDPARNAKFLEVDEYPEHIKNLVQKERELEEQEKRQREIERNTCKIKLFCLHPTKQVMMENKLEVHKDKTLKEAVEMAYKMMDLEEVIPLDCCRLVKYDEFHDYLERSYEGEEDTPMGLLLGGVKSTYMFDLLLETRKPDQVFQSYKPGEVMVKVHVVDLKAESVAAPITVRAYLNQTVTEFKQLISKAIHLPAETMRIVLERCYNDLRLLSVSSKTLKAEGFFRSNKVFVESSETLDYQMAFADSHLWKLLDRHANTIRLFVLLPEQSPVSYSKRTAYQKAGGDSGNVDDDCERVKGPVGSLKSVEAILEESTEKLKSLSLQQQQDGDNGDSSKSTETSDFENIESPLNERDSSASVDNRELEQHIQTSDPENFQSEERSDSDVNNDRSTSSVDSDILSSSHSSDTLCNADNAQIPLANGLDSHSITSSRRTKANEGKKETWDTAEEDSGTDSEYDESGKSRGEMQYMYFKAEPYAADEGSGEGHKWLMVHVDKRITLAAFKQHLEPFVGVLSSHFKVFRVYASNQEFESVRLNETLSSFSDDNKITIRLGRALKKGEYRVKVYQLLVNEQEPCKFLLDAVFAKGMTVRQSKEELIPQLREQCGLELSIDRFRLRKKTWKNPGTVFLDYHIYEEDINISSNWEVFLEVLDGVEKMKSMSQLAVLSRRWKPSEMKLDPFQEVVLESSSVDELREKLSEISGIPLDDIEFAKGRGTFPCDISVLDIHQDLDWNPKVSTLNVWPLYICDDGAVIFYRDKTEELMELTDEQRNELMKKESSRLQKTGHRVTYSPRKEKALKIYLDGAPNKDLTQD
Procedure, shortened: as §1

USP48 = target: T3, USP48 (UniProt Q86UV5)
T3 sequence (whole entry): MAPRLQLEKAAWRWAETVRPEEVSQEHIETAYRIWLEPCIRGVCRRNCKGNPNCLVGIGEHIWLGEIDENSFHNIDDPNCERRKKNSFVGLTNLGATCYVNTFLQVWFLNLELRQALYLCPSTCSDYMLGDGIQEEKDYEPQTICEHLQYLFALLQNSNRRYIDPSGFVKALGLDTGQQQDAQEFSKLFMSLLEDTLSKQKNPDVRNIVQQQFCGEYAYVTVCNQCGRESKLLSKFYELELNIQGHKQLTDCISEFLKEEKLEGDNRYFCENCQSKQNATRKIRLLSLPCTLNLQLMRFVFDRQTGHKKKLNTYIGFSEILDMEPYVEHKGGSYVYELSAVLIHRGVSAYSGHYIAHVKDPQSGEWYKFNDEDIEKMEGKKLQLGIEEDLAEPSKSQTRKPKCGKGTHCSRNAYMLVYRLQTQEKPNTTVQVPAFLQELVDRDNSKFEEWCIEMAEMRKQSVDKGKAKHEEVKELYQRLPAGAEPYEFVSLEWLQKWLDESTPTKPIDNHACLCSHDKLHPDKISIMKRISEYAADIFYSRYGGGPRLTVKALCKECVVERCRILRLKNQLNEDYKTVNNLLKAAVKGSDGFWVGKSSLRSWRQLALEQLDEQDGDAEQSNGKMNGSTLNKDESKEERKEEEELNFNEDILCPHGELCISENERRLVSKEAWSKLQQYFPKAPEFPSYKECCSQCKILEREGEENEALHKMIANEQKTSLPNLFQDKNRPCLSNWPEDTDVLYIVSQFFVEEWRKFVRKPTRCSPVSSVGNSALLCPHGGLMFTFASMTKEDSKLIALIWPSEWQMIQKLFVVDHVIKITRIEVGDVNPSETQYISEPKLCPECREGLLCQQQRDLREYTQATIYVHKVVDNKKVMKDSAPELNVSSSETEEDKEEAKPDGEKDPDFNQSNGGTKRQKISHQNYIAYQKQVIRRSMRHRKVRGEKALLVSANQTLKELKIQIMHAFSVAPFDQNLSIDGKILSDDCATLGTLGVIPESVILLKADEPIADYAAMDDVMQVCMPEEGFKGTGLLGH
Procedure, shortened: as §1

USP5 = target: T4, USP5 (UniProt P45974)
T4 sequence (whole entry): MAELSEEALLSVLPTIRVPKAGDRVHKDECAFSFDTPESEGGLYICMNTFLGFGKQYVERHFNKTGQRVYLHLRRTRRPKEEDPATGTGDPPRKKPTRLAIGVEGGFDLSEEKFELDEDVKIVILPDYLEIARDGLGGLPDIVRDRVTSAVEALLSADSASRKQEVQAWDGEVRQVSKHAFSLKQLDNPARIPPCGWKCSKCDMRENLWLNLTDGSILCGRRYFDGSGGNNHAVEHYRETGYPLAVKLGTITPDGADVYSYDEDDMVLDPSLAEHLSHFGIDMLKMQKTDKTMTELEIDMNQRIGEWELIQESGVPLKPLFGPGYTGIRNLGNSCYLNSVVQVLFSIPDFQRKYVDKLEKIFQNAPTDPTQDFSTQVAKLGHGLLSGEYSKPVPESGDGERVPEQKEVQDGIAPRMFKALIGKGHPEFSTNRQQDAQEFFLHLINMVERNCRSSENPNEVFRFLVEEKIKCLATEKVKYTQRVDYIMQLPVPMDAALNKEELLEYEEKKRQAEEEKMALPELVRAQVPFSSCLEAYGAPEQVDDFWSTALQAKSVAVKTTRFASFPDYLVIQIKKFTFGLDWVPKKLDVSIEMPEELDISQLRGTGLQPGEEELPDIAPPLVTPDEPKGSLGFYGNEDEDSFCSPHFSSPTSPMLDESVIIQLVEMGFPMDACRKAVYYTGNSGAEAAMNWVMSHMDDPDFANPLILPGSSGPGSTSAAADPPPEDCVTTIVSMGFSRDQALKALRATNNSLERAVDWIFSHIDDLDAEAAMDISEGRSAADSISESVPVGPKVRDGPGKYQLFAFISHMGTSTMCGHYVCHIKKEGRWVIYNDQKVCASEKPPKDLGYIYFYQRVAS
Procedure, shortened: as §1

USP54 = USP54 (UniProt Q70EL1)
Procedure, shortened: as §1

USP7 = USP7 (UniProt Q93009)
Sequence of USP7 (Q93009 whole entry, looked up): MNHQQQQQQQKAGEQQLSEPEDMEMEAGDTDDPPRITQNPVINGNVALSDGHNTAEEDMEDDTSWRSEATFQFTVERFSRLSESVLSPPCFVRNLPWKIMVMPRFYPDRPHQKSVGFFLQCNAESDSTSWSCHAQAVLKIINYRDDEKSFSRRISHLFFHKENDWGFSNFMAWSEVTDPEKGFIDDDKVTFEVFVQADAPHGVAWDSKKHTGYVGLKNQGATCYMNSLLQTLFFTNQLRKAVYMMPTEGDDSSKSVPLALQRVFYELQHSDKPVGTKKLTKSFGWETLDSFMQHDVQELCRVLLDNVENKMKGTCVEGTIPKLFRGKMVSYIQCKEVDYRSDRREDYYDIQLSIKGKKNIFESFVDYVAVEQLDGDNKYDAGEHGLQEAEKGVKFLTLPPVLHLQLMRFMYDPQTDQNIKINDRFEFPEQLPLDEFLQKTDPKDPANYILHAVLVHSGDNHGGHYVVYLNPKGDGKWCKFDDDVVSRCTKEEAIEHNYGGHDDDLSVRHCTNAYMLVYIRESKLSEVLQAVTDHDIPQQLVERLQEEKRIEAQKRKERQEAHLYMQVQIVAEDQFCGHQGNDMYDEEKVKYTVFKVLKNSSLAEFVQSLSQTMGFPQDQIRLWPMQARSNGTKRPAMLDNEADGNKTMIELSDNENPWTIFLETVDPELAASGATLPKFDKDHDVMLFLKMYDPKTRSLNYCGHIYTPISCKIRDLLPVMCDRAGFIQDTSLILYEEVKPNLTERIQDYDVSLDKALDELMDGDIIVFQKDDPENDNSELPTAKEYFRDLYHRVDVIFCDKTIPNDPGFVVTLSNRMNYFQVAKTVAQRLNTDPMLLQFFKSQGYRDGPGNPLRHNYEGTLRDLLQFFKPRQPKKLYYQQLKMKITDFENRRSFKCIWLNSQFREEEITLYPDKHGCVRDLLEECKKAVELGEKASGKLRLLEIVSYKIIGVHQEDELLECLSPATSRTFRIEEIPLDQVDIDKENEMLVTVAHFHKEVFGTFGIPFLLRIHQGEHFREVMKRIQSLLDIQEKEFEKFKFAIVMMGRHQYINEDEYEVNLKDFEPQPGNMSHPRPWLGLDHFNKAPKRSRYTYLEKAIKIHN
Procedure, shortened: as §1

USP8 = target: T5, USP8 (UniProt P40818)
T5 sequence (whole entry): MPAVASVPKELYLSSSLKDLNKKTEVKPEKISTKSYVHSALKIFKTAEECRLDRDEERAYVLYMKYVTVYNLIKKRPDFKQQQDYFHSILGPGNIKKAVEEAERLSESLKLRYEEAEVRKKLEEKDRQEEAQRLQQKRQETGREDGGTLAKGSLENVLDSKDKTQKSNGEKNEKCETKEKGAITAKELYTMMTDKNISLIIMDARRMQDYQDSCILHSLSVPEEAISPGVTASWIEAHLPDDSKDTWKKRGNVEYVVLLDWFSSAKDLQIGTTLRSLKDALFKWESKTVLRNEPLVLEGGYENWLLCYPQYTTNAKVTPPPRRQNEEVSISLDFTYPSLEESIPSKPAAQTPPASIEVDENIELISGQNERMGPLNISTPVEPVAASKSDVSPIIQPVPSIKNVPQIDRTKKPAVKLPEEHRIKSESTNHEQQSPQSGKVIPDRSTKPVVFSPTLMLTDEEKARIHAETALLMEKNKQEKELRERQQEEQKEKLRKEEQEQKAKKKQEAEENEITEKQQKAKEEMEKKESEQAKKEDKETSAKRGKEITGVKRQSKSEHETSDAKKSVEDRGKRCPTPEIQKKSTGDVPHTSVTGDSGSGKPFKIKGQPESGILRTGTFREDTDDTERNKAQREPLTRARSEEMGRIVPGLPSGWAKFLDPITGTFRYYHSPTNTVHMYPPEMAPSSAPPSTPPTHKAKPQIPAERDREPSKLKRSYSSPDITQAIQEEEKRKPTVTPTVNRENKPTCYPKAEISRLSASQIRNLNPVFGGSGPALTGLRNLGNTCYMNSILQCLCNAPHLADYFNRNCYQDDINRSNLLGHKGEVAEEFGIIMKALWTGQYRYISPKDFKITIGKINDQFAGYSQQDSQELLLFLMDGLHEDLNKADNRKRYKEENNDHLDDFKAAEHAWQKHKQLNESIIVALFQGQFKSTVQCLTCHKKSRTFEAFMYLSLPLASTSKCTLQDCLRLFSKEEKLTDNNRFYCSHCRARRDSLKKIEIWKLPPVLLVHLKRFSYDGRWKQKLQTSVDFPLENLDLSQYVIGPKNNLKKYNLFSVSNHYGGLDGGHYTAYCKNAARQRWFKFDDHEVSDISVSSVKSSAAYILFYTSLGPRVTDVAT
Procedure, shortened: as §1

USP9X = USP9X (UniProt Q93008)
Sequence of USP9X (Q93008 whole entry): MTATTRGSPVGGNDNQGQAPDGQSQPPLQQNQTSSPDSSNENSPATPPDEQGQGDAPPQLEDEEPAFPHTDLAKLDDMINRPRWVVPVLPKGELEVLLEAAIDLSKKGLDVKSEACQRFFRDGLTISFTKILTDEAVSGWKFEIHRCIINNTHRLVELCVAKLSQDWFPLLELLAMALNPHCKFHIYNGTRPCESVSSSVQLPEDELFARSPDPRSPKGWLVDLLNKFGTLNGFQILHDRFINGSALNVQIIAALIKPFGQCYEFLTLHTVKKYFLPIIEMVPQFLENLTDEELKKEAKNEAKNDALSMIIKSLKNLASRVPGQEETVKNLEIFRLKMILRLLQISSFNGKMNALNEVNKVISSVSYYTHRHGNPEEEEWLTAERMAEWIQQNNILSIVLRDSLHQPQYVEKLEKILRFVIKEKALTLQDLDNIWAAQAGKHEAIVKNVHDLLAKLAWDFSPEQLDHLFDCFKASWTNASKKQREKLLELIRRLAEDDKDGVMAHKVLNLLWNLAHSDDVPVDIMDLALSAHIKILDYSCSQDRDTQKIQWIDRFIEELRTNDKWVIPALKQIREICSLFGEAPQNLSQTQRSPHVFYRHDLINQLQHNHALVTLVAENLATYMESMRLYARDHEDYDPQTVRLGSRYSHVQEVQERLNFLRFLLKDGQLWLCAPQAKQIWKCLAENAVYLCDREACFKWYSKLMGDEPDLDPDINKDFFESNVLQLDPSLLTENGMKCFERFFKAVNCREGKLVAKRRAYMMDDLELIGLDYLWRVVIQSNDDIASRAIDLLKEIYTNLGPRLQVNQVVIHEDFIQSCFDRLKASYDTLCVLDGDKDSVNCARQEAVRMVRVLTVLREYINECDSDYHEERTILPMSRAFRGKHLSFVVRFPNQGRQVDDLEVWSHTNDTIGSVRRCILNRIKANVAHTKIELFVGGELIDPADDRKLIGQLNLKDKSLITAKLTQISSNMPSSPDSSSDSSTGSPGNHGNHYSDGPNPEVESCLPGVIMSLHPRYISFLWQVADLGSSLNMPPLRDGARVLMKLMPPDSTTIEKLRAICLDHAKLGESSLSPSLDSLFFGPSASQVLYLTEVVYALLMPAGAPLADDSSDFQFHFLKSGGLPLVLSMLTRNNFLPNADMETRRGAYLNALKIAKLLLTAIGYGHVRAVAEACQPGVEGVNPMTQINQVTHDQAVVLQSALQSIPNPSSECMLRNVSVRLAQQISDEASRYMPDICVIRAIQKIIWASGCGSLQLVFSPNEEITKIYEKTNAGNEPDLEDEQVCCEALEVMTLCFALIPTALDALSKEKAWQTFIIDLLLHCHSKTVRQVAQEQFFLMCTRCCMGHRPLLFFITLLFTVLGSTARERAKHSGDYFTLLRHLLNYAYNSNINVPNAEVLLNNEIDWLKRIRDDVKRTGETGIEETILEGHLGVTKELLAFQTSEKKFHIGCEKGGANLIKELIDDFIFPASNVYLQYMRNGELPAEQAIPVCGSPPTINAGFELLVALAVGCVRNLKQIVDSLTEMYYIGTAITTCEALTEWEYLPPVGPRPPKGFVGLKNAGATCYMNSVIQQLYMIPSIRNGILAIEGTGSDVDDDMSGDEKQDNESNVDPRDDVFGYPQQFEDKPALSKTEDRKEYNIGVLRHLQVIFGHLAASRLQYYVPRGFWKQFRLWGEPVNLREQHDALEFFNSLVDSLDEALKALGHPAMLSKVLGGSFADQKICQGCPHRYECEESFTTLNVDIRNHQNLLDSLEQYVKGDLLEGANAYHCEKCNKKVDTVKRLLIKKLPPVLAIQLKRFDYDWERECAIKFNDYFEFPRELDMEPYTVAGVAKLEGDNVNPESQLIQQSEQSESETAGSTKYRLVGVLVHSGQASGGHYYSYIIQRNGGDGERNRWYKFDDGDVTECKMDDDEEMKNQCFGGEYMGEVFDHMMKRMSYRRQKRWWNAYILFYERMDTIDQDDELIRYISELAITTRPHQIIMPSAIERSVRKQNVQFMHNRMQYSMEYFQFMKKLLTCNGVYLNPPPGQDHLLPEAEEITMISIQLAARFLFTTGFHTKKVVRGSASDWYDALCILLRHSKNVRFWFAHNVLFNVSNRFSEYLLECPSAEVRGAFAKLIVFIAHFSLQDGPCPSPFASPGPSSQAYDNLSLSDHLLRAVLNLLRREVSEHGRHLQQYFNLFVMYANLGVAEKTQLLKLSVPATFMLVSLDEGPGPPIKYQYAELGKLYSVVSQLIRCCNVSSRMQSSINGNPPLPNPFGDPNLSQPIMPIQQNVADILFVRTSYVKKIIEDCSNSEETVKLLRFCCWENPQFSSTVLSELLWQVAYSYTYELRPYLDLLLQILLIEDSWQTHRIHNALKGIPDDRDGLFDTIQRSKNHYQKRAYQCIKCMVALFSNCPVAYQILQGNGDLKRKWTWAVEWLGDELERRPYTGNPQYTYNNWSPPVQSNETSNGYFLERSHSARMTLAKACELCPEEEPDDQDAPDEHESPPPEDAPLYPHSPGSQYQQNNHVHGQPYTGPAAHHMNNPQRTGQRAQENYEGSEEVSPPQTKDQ
Procedure, shortened: as §1

UniProt O00487 = target: UniProt O00487
Sequence of UniProt O00487 (O00487 whole entry): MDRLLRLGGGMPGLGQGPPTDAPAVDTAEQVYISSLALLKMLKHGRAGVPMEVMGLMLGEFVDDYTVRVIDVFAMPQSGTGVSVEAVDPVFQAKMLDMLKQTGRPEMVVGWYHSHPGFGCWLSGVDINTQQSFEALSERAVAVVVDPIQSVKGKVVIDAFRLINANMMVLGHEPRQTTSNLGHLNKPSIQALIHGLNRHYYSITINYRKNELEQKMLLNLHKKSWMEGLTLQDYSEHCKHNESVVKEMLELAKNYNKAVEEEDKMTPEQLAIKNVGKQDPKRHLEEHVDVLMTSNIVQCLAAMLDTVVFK
Procedure, shortened: as §1

Measured: log2 ratio of Biotin-Ahx-Ub-VS probe labelling

CCN(C(=O)CCl)C1CCS(=O)(=O)C1 (stereo not given)
inactive: USP42 0.372 | USP46 -0.128 | USP47 0.027 | USP48 -0.155 | USP5 0.158 | USP54 -0.012 | USP7 -0.288 | USP8 0.0171 | USP9X -0.112 | UniProt O00487 0.0162
